The subject of experiment [1] is Epidermal growth factor receptor (Homo sapiens), P00533 [T790M]. Particulars: at 1 µM.
Experiment [2] has as its system Epidermal growth factor receptor (Homo sapiens), P00533 [L858R,T790M]. Particulars: at 0.1 µM.
The test system is the same in experiment [3]. Conditions: at 1 µM.
The target in experiment [4] is Ephrin type-A receptor 2 (Homo sapiens) (UniProt P29317). Conditions: at 0.1 µM.
Experiment [5] shares this target. Particulars: at 1 µM.
For experiment [6], the target named is T1, Ephrin type-A receptor 3 (Homo sapiens) (UniProt P29320).
T1 sequence (whole entry): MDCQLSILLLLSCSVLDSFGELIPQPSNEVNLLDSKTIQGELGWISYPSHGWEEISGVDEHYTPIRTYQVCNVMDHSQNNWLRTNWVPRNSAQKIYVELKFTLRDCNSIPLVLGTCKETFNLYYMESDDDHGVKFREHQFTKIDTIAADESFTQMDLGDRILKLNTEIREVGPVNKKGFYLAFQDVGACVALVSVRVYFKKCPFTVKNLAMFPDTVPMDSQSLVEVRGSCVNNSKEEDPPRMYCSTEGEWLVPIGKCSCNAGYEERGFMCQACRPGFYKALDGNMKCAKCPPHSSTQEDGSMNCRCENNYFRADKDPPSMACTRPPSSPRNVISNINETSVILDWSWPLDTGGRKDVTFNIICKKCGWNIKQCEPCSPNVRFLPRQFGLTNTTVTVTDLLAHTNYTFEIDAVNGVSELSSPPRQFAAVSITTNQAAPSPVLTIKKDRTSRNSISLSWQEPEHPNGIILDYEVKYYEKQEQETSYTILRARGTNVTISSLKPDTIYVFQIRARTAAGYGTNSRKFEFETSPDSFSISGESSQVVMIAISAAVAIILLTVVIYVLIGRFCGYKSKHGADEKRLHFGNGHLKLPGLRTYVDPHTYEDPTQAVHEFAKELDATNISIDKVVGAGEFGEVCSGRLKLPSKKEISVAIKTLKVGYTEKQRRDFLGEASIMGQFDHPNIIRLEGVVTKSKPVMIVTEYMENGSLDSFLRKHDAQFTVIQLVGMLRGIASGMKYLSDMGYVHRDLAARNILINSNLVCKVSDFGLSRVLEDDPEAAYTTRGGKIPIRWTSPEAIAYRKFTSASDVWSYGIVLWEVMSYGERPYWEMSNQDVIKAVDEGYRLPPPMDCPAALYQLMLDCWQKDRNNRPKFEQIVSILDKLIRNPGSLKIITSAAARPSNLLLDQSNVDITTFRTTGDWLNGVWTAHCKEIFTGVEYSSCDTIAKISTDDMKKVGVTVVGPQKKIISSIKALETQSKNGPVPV
Particulars: at 0.1 µM.

Experiment [7] addresses T1, Ephrin type-A receptor 3 (Homo sapiens). Particulars: at 1 µM.
Experiment [8] has as its target Ephrin type-A receptor 4 (Homo sapiens) (UniProt P54764). Particulars: at 0.1 µM.
For experiment [9] the target is unchanged. Conditions: at 1 µM.
In experiment [10] the target is T2, Ephrin type-B receptor 2 (Homo sapiens) (UniProt P29323).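 Further: reported as mean inhibition of EPHB2, from the GSK PKIS dataset.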
T2 sequence (whole entry): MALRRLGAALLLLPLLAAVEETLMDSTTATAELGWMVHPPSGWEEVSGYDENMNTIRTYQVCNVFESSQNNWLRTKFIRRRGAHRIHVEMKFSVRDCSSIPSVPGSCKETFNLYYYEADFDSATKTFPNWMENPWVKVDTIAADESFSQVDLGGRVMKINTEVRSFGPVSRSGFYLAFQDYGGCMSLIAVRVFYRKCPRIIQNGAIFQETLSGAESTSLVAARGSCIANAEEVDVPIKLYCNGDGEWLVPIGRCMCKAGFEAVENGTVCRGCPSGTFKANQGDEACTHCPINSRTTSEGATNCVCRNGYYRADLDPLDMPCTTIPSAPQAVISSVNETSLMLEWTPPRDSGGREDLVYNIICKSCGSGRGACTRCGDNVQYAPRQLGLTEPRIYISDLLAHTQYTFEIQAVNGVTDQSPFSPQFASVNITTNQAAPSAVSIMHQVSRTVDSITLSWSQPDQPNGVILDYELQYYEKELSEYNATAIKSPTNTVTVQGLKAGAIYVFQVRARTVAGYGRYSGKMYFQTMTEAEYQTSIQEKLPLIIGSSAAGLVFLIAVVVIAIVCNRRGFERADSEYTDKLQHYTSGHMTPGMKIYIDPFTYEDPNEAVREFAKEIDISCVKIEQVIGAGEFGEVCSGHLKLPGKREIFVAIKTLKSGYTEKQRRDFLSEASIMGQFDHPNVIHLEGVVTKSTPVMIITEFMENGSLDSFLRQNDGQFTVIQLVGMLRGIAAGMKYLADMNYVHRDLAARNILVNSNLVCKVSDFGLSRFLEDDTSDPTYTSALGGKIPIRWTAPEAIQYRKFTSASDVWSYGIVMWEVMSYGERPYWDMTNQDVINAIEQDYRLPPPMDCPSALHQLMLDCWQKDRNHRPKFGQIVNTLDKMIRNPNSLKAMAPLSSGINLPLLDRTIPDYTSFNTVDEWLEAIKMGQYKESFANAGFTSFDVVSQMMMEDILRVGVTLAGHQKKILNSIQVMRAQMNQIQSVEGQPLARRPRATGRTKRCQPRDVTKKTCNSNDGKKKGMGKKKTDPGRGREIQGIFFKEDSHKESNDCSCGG
Particulars: at 0.1 µM.

Epidermal growth factor receptor (Homo sapiens), P00533 [T790M], sequence (P00533 whole entry T790M): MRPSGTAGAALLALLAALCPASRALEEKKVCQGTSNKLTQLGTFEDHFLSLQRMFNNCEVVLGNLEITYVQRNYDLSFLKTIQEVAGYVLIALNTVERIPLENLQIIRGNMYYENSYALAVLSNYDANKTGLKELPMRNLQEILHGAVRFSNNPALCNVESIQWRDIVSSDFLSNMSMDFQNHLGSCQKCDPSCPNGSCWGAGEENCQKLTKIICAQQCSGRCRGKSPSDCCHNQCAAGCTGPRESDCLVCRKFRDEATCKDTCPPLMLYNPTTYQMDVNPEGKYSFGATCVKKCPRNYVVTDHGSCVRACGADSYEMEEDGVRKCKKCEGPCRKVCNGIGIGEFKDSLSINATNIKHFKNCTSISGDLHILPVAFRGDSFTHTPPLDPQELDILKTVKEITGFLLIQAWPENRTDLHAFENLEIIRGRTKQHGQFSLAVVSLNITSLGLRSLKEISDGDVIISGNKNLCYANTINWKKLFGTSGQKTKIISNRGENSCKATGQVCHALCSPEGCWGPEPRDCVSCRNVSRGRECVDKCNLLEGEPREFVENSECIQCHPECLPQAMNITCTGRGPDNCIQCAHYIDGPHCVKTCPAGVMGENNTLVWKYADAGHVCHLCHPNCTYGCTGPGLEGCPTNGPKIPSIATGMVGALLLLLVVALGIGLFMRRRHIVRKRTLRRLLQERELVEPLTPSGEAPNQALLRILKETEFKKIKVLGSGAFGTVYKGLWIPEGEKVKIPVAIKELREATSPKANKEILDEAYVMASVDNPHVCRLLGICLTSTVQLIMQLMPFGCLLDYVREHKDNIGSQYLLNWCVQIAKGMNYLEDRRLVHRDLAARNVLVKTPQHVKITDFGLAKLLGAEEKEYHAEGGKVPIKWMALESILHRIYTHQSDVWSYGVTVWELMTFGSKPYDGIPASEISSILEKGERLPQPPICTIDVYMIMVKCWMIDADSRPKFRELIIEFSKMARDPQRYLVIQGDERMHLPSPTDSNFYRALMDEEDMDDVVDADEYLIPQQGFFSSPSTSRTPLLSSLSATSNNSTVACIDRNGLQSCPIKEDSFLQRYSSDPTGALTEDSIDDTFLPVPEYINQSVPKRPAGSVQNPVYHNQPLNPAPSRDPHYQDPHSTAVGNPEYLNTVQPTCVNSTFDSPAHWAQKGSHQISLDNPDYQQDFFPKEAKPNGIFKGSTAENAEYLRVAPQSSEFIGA
Ephrin type-A receptor 4 (Homo sapiens), sequence (P54764 whole entry): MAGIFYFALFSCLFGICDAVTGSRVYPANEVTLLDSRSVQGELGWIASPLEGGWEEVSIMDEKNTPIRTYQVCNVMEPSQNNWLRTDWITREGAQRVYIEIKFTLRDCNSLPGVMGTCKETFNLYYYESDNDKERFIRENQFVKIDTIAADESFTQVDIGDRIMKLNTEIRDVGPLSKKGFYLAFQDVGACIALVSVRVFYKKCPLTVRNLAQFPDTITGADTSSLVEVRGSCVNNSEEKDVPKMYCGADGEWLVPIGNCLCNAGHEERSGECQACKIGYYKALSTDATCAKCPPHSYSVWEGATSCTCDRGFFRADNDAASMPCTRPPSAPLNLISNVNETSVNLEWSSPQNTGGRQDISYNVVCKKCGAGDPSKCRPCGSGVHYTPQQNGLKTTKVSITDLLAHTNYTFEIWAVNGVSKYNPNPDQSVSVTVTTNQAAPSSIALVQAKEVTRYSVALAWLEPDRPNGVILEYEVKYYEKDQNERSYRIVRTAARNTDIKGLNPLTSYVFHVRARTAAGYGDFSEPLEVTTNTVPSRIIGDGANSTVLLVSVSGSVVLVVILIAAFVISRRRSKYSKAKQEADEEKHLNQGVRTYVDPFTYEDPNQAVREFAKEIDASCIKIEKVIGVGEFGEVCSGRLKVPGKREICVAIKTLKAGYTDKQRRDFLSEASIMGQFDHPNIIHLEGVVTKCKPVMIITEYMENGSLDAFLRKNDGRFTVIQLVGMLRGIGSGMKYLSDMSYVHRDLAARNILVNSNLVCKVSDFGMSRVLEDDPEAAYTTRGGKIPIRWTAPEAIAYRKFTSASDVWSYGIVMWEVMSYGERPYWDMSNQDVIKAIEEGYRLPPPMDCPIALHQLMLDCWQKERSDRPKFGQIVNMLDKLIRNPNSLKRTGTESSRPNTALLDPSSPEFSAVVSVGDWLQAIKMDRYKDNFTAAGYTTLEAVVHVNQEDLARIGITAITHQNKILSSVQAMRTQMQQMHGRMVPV
Epidermal growth factor receptor (Homo sapiens), P00533 [L858R,T790M], sequence (P00533 whole entry T790M/L858R, looked up): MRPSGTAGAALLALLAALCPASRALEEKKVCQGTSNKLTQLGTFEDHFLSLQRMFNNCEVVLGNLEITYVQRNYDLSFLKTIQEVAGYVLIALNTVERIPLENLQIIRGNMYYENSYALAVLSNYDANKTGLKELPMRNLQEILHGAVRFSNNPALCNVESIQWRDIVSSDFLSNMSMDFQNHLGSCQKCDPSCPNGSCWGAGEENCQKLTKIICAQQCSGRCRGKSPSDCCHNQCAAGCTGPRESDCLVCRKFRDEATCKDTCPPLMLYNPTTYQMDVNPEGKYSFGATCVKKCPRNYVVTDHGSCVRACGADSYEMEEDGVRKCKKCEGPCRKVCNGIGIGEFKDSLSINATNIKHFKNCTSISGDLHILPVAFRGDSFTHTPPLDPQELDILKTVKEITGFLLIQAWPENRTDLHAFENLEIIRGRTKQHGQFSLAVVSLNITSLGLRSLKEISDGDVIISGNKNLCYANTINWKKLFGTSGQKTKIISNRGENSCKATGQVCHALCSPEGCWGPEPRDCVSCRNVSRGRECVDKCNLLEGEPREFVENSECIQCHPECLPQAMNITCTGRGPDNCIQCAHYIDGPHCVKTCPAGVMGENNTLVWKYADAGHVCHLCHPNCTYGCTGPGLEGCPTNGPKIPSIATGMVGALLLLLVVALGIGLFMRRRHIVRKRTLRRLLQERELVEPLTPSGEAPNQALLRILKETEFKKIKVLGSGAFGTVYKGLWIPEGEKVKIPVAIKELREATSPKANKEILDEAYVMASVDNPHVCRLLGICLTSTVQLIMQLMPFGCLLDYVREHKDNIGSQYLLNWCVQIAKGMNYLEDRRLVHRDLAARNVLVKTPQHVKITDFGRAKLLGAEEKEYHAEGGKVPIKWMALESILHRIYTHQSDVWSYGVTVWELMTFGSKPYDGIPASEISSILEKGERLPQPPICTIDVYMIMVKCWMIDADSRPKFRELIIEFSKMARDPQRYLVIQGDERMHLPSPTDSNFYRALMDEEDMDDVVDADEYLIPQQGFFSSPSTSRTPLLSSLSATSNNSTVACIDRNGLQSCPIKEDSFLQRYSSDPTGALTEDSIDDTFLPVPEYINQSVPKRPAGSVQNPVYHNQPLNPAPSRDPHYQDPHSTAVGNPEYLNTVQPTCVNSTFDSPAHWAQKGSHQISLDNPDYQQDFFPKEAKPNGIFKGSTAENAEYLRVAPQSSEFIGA
Ephrin type-A receptor 2 (Homo sapiens), sequence (P29317 whole entry): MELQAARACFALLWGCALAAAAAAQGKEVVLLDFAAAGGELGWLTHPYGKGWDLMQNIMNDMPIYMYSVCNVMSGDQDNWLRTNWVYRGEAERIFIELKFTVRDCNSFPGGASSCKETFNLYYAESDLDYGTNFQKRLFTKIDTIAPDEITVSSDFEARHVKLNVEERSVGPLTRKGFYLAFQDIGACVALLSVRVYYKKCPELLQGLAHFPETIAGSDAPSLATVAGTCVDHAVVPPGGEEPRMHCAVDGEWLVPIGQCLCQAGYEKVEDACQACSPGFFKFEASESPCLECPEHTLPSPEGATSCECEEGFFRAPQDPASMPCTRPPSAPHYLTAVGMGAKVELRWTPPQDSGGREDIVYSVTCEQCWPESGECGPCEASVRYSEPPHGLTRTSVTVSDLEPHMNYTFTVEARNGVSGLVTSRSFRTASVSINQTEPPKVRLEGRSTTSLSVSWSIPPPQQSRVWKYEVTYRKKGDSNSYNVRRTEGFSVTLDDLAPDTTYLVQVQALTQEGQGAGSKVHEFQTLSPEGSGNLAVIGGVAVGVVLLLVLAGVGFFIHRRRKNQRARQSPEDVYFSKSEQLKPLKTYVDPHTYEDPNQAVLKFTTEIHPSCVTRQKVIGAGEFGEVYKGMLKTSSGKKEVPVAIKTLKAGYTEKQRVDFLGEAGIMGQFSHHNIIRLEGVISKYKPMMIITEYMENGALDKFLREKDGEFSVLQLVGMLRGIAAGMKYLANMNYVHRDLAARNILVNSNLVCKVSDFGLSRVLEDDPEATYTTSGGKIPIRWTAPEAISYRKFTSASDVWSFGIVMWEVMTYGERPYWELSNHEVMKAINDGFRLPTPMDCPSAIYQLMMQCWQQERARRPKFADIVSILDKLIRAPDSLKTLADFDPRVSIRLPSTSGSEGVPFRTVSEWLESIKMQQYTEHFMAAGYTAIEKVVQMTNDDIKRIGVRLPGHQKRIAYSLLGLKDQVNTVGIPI

In the case of `Nc1ncnc2occ(-c3ccc(NC(=O)Nc4cc(C(F)(F)F)cc(C(F)(F)F)c4)cc3)c12`, the inhibition was -2.28% in experiment [1]; -1.98% in experiment [2]; 0.18% in [3]; 7.28% in [4]; 42% in experiment [5]; 6.5% in experiment [6]. The inhibition in experiment [7] was determined as 14.6%; in [8], 8.44%; in [9], 44.5%; in [10] it was 22%.

For `CC1=C(C(=O)Nc2ccc3[nH]ncc3c2)C(c2ccc(F)cc2)NC(=O)N1` (stereo not given), the inhibition in experiment [1] is 0.87%; in experiment [2], -2.35%; in experiment [3], -1.39%; in experiment [4], -2.91%; in experiment [5], -2.18%; in [6] it was 2.51%. Also, the inhibition was determined as 2.14% in experiment [7], 4.19% in [8], 4.52% in experiment [9] and 2.76% in [10].

Take `CS(=O)(=O)CCNCc1ccc(-c2ccc3ncnc(Nc4ccc(OCc5ccccc5)c(Cl)c4)c3c2)o1`: the inhibition in [1] is 17.8%; in experiment [2], -1.01%; in experiment [3] it was 2.45%; in experiment [4], -2.92%; in experiment [5], -2.31%; in [6], -2.51%. Further, the inhibition was 1.66% in [7], 1.26% in [8], 9.95% in experiment [9] and 5.36% in [10].

In the case of `O=C1NC(=O)C(c2ccc(Cl)cc2)=C1Nc1ccc(Cl)c(C(=O)O)c1`, the inhibition is -1.21% in [1]; -0.4% in experiment [2]; -1.38% in experiment [3]; -2% in experiment [4]; -1.26% in experiment [5]; -3.17% in experiment [6]. Further, the inhibition in [7] was -3.69%; in experiment [8], -6.1%; in experiment [9], -6.97%; in [10], -0.68%.

On to `CCn1c(-c2nonc2N)nc2c(N3CCCC3)nccc21`, for which the inhibition in [1] was -1.06%; in experiment [2] it was 0.11%; in [3], 0.62%; in experiment [4] it was -5.01%; in [5], -4.35%; in [6], -5.79%. The inhibition in experiment [7] is -2.29%; in experiment [8], -6.53%; in experiment [9] it was -8.11%; in [10] it was -2.18%.

`COc1cc(C=NNc2ncnc3c2cnn3-c2ccccc2)ccc1O`: the inhibition in experiment [1] was 2.02%; in experiment [2], 3.12%; in experiment [3], 13.3%; in experiment [4] it was 3.61%; in experiment [5], 11.4%; in experiment [6], 4.47%. Further, the inhibition in experiment [7] came to 8.46%; in experiment [8], 10.2%; in experiment [9], 17.1%; in experiment [10], 9.57%.

Regarding `CC1=C(C(=O)Nc2ccc3[nH]ncc3c2)C(c2ccc3ccccc3c2)CC(=O)N1` (stereo not given), the inhibition was 3.65% in experiment [1]; 4.92% in [2]; 23.5% in experiment [3]; -0.93% in experiment [4]; 0.37% in experiment [5]; 3.77% in experiment [6]. Further, the inhibition was found to be 6.3% in experiment [7], 6.86% in experiment [8], 10.2% in [9] and 7.74% in experiment [10].

For the compound `COc1cc2ncn(-c3cc(OCc4ccccc4C(F)(F)F)c(C(N)=O)s3)c2cc1OC`, the inhibition was 1.9% in [1]; 3.32% in [2]; 4.7% in [3]; -0.41% in experiment [4]; 3.23% in experiment [5]; -0.35% in [6]. Also, the inhibition in [7] amounted to 7.13%; in experiment [8], 11.3%; in [9] it was 23.3%; in experiment [10], 14.9%.

`O=C1NC(=O)C(c2cccc(Cl)c2)=C1Nc1ccc(O)c(Cl)c1`: the inhibition in experiment [1] was -0.85%; in [2], 0.92%; in experiment [3] it was 0.61%; in experiment [4], 0.74%; in [5] it was 1.32%; in experiment [6] it was 0.53%. Moreover, the inhibition was -2.04% in experiment [7], 1.17% in experiment [8], -8.81% in experiment [9] and -3.19% in experiment [10].

Take `COc1ccc(-c2nn3ncccc3c2-c2ccnc(Nc3ccc(Cl)c(C(F)(F)F)c3)n2)cc1`: the inhibition was found to be 3.31% in [1]; 0.9% in experiment [2]; 4.78% in experiment [3]; 0.97% in experiment [4]; 0.97% in experiment [5]; 3.2% in experiment [6]. Further, the inhibition in experiment [7] was 3.4%; in experiment [8], 6.57%; in experiment [9], 10.2%; in experiment [10] it was 3.9%.

For `Fc1cccc(COc2ccc(Nc3ncnc4cc(-c5ccc[nH]5)sc34)cc2Cl)c1`, the inhibition was 2.62% in experiment [1]; -2.38% in [2]; 0.3% in [3]; -6.71% in experiment [4]; -6.16% in experiment [5]; -1.97% in experiment [6]. Further, the inhibition in experiment [7] is -0.94%; in experiment [8] it was 5.45%; in experiment [9], 6.22%; in [10], 1.52%.

Take `Nc1nc(-c2ccc3c(c2)C(=Cc2cc(Br)c(O)c(Br)c2)C(=O)N3)cs1`: the inhibition in experiment [1] is -1.57%; in experiment [2] it was -0.73%; in experiment [3], 3.93%; in experiment [4], -4.92%; in experiment [5], -4.26%; in experiment [6], -6.05%. Moreover, the inhibition in [7] is -2.41%; in [8], -6.57%; in experiment [9], -2.56%; in [10], -3.26%.

As for `Cc1cccc(-c2n[nH]cc2-c2ccc3ncccc3n2)n1`, the inhibition in experiment [1] was -0.3%; in [2], -1.54%; in [3], -0.13%; in experiment [4] it was -2.12%; in experiment [5], -2.51%; in experiment [6], 0.6%. The inhibition in experiment [7] came out at 3.6%; in experiment [8], 3.45%; in experiment [9], 4.46%; in [10], 1.55%.

Take `Nc1nc(-c2ccccn2)c(-c2ccc3ncccc3n2)s1`: the inhibition worked out at 1.67% in [1]; 2.24% in [2]; 1.13% in experiment [3]; 0.85% in [4]; 0.89% in experiment [5]; 2.58% in [6]. For the same compound, the inhibition came to 3.28% in experiment [7], 7.9% in experiment [8], 8.8% in experiment [9] and 5.32% in experiment [10].

As for `CS(=O)(=O)CCN(CC#N)Cc1ccc(-c2ccc3ncnc(Nc4ccc(OCc5cccc(F)c5)c(Cl)c4)c3c2)o1`, the inhibition in experiment [1] was 5.17%; in experiment [2], -1.28%; in experiment [3], 0.73%; in [4], -5.85%; in [5], -5.32%; in experiment [6], -2.74%. The inhibition in [7] was -2.11%; in [8], 1.75%; in experiment [9], 5.59%; in [10] it was 6.06%.

Regarding `CN1CCC(C(=O)Nc2n[nH]c3nnc(-c4ccccc4)cc23)CC1`, the inhibition in experiment [1] was 4.1%; in experiment [2], -2.57%; in experiment [3] it was 4.67%; in experiment [4], 1.84%; in [5], 2.09%; in experiment [6] it was 4.03%. The inhibition in [7] was determined as 2.66%; in experiment [8], 8.03%; in experiment [9], 8.45%; in [10], 4.92%.

As a reminder, the inhibition is the drop in the measured response relative to a control, in per cent.
